The whole screen tested about 5,500 compounds, of which about 2,000 (36%) were called active. Roughly 18% stayed inconclusive and do not appear here. Some of the results follow. Unmarked numbers belong to inactive results. Rule as the data show it: active = normalized growth mostly below about 0.91 (no sharp cut-off); inconclusive = no clear call, values can overlap the other calls; inactive = mostly above about 0.92.
Assay: chemical genetic growth profiling, strain panel (AID 1159580);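 also: tested at 20 µM; growth read once vehicle control cultures reached saturation at 30 °C; 1 = growth at the plate median or of vehicle wells; lower values mean less growth of the strain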
Conditions: S. cerevisiae deletion strains, growth OD
[1] = locus YDR150W, strain NUM1, hits give low values
[2] = locus YDR363W, strain ESC2, hits give low values
[3] = locus YER002W, strain NOP16, hits give low values
[4] = locus YMR263W, strain SAP30, hits give low values
[5] = locus YNL153C, strain GIM3, hits give low values
[6] = locus YNL175C, strain NOP13, hits give low values
[7] = locus YNL197C, strain WHI3, hits give low values
[8] = locus YNL224C, strain SQS1, hits give low values
[9] = locus YOR083W, strain WHI5 (second series), hits give low values
[10] = locus YPL241C, strain CIN2, hits give low values

Compound	normalized growth (locus YAL040C, strain CLN3, hits give low values)	normalized growth (locus YCL061C, strain MRC1 (second series), hits give low values)	normalized growth [1]	normalized growth [2]	normalized growth [3]	normalized growth (locus YGR229C, strain SMI1, hits give low values)	normalized growth (locus YJR075W, strain HOC1, hits give low values)	normalized growth [4]	normalized growth (locus YMR307W, strain GAS1, hits give low values)	normalized growth [5]	normalized growth [6]	normalized growth [7]	normalized growth [8]	normalized growth (locus YNL322C, strain KRE1, hits give low values)	normalized growth [9]	normalized growth [10]	normalized growth (locus YGR078C, strain PAC10, hits give low values)
C[N+](C)(C)CCOC(=O)CCC(=O)OCC[N+](C)(C)C	0.988	1.01	1.02	1.01	1.01	1.04	0.992	1	1.03	1.03	1.01	1.02	1.01	0.992	1.02	0.987	
C[N+](C)(C)CCOC(=O)CBr			1.06 [resistant] (active)	1.05	1			1.01		1.07	1.02	0.985	1.01		1.05	1.01	1.02
